Compound activity deposited in PubChem BioAssay by The Scripps Research Institute Molecular Screening Center.
In the library only some 1.8% were active in any assay of this set; here they are far more common.
GSTO1 inh: blocks human GSTO1 in RBBP9 counter-screen. P78417. recombinant GSTO1, activity-based probe fluorescence polarization. inhibition, % at 5.96 µM. 1.1% of 300,000 active;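 active = inhibition above the campaign mean inhibition plus 3 SD, cut at about 35% in these data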
Target sequence (P78417 whole entry, looked up): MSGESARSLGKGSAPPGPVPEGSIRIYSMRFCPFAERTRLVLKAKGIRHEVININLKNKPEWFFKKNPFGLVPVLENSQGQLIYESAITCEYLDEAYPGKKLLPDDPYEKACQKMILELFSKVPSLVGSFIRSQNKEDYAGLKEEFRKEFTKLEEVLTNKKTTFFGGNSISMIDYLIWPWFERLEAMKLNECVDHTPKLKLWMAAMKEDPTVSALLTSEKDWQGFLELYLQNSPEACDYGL
LYPLA1 counter: LYPLA1 (human) inhibition in PME1 counter-screen | O75608 | recombinant LYPLA1, FP-Rh probe fluorescence polarization | inhibition, % at 5.9 µM | 0.16% of 320,000 active | AID 2174;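 active = inhibition above the mean of all tested compounds plus 3 SD, set per campaign, cut at about 14% in these data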;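 also: inhibitors block serine hydrolase probe labeling of LYPLA1 so polarization falls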
PME-1 inh: blocks human protein phosphatase methylesterase 1 | Q9Y570 | recombinant PME-1, FP-Rh probe fluorescence polarization | inhibition, % at 5.9 µM | 0.53% of 320,000 active;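 active = inhibition above the campaign mean of all compounds plus 3 SD, cut at about 26% in these data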;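 also: competitive labeling of PME-1 active site by serine hydrolase directed probe; inhibitors block probe labeling so polarization falls and inhibition rises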
Fam108B inh: counter-screen for RBBP9 inhibitors: inhibitors of mouse Fam108B; recombinant Fam108B, FP-Rh probe fluorescence polarization; inhibition, % at 9.51 µM; 0.33% of 300,000 active; AID 1947;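 active = inhibition above the screen mean inhibition plus 3 SD, computed separately per campaign, cut at about 18% in these data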;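 also: inhibitors lower polarization as less probe binds the enzyme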
PAD4 inh: PAD4 (human) enzyme inhibition; AID 485272; recombinant PAD4, RCA probe fluorescence polarization; 0.41% of 330,000 active; inhibition, % at 6.36 µM;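 active = percent inhibition above a cutoff equal to the mean of all tested compounds plus 3 SD, cut at about 15% in these data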
LYPLA2 counter: counter-screen for PME1 inhibitors: inhibitors of human LYPLA2. AID 2177. 0.38% of 320,000 active. recombinant LYPLA2, FP-Rh probe fluorescence polarization. inhibition, % at 5.9 µM;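 active = inhibition above the screen-wide mean plus 3 SD, limit set per campaign, cut at about 26% in these data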
PAD4 FP conf: confirmation of human PAD4 inhibitors; recombinant PAD4, RCA probe fluorescence polarization; 28% of 1,200 active; AID 488796; inhibition, % at 6.36 µM; shares compounds with PAD4 inh;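 active = mean inhibition across replicates above the hit cutoff set by the earlier primary screen, cut at about 15% in these data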;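 also: inhibitors block active-site labeling by the probe so polarization falls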
Numbers stand for hits.

For Cc1ccc2c(c1)sc(-c1ccc(N(C)C)cc1)[n+]2C the results were GSTO1 inh inactive, LYPLA1 counter inactive, PME-1 inh inactive, Fam108B inh inactive, PAD4 inh 19.0, LYPLA2 counter inactive and PAD4 FP conf inactive.
For CC(C)(C)OC(=O)NCCc1nnc(SCc2c(Cl)cccc2Cl)o1 the results were GSTO1 inh inactive, LYPLA1 counter inactive, PME-1 inh inactive, Fam108B inh inactive, PAD4 inh inactive and LYPLA2 counter inactive.
For CC(=O)Nc1ccc(Nc2nc(Cl)nc(Nc3ccc(NC(C)=O)cc3)n2)cc1 the results were GSTO1 inh inactive, LYPLA1 counter inactive, PME-1 inh inactive, Fam108B inh inactive, PAD4 inh 18.9, LYPLA2 counter inactive and PAD4 FP conf inactive.
Cc1ccc(F)c(NC(=S)Nc2cccc3ccccc23)c1 was read as GSTO1 inh inactive, LYPLA1 counter inactive, PME-1 inh inactive, Fam108B inh inactive, PAD4 inh 18.2, LYPLA2 counter inactive and PAD4 FP conf inactive.
`Cc1ccc(NC(=O)C2CC(=O)N(CCc3ccccc3)C2)c(C)c1` (centres undefined) gave GSTO1 inh inactive, LYPLA1 counter inactive, PME-1 inh inactive, Fam108B inh inactive, PAD4 inh inactive and LYPLA2 counter inactive.
`CCc1nnc(N/N=C/c2ccccc2Cl)n1N` gave GSTO1 inh inactive, LYPLA1 counter inactive, PME-1 inh inactive, Fam108B inh inactive, PAD4 inh 36, LYPLA2 counter inactive and PAD4 FP conf inactive.
Screening Cc1[nH]c2ccccc2c1/C=N/Nc1nncn1N returned GSTO1 inh inactive, LYPLA1 counter inactive, PME-1 inh inactive, Fam108B inh inactive, PAD4 inh 34.7, LYPLA2 counter inactive and PAD4 FP conf inactive.
For COc1ccc(N2C(=O)CSC23C(=O)N2CCCc4cccc3c42)cc1 (centres undefined) the results were GSTO1 inh inactive, LYPLA1 counter inactive, PME-1 inh inactive, Fam108B inh inactive, PAD4 inh 22, LYPLA2 counter inactive and PAD4 FP conf 21.
`CCc1ccc(/C=N/n2c(COc3ccccc3)n[nH]c2=S)cc1` gave GSTO1 inh inactive, LYPLA1 counter inactive, PME-1 inh inactive, Fam108B inh inactive, PAD4 inh 32, LYPLA2 counter inactive and PAD4 FP conf inactive.
Screening O=C(Cc1ccccn1)c1ccc(Cl)cc1 returned GSTO1 inh inactive, LYPLA1 counter inactive, PME-1 inh inactive, Fam108B inh inactive, PAD4 inh inactive and LYPLA2 counter inactive.
COc1ccc(CCNC(=O)COc2nsnc2N2CCOCC2)cc1OC was read as GSTO1 inh inactive, LYPLA1 counter inactive, PME-1 inh inactive, Fam108B inh inactive, PAD4 inh 43.8, LYPLA2 counter inactive and PAD4 FP conf inactive.
Screening CC(=O)C1=C(O)C(=O)N(CC(=O)O)C1c1ccccc1Cl (centres undefined) returned GSTO1 inh inactive, LYPLA1 counter inactive, PME-1 inh inactive, Fam108B inh inactive, PAD4 inh 20.2, LYPLA2 counter inactive and PAD4 FP conf inactive.
Screening O=C1c2ccc(-c3ccc(F)cc3OCc3ccccc3)cc2S(=O)(=O)c2cccc(C(=O)N3CCCC3)c21 returned LYPLA1 counter inactive, PME-1 inh inactive, PAD4 inh 16.6, LYPLA2 counter inactive and PAD4 FP conf 14.9.
For COCC(=O)N(CCc1ccc(OC)c(OC)c1)Cc1nc2ccccc2c(=O)[nH]1 the results were GSTO1 inh inactive, LYPLA1 counter inactive, PME-1 inh inactive, Fam108B inh inactive, PAD4 inh 22.4, LYPLA2 counter inactive and PAD4 FP conf inactive.
Screening COc1ccc(Nc2nnc(SC(C(=O)Nc3cc(C)ccc3C)c3ccccc3)s2)cc1 (centres undefined) returned GSTO1 inh inactive, LYPLA1 counter inactive, PME-1 inh inactive, Fam108B inh inactive, PAD4 inh inactive and LYPLA2 counter inactive.
`O=C(c1ccccn1)N1CCN(c2ccc(C(F)(F)F)cn2)CC1` gave GSTO1 inh inactive, LYPLA1 counter inactive, PME-1 inh inactive, Fam108B inh inactive, PAD4 inh inactive and LYPLA2 counter inactive.
Screening O=C1CSC2(C(=O)N3CCCc4cccc2c43)N1c1cccc(C(F)(F)F)c1 (centres undefined) returned GSTO1 inh inactive, LYPLA1 counter inactive, PME-1 inh inactive, Fam108B inh inactive, PAD4 inh 18, LYPLA2 counter inactive and PAD4 FP conf inactive.
